Hits are enriched below; roughly 4% of the tested compounds scored in any of these assays.
UGM FP inh: Mtb UDP-galactopyranose mutase inhibition. inhibition, % at 10 µM. purified UGM, fluorescence polarization probe displacement. AID 504406. 320,000 tested, 0.06% active. P9WIQ1; in the data active means inhibition above about 10%, passing the limit was not always enough
GDH-TPI counter-1: inhibits GDH-TPI coupling enzymes, artifact for Mtb FBA screen; inhibition, % at 4.8 µM; AID 588335; GDH-TPI coupled enzyme counterscreen, NADH absorbance; 360,000 tested, 1.2% active; in the data active means inhibition above about 30%;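 further: 0% = DMSO wells and 100% = wells lacking the enzyme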
Rv3671c inh: inhibitors of M. tuberculosis serine protease Rv3671c; P9WHR9; inhibition, % at 5.96 µM; 320,000 tested, 0.048% active; AID 2606; in the data active means inhibition above about 38%;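 further: extracellular domain of Rv3671c used as enzyme; 0% = enzyme with DMSO and 100% = no enzyme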
RecA intein inh: inhibitors of M. tuberculosis RecA intein splicing; P9WHJ3; cell-free RecA intein splicing, fluorescence; inhibition, % (test concentration not listed); 290,000 tested, 0.75% active; AID 2221; in the data active means inhibition above about 30%;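 further: 0% = vehicle wells and 100% = reference inhibitor control wells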
FBA Mtb inh: inhibits M. tuberculosis FBA enzyme; P9WQA3; purified M. tuberculosis FBA, fluorescence read-out; inhibition, % at 1 µM; 360,000 tested, 2.3% active;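 further: 0% = vehicle and 100% = reference inhibitor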
Target sequence (P9WQA3 whole entry, looked up): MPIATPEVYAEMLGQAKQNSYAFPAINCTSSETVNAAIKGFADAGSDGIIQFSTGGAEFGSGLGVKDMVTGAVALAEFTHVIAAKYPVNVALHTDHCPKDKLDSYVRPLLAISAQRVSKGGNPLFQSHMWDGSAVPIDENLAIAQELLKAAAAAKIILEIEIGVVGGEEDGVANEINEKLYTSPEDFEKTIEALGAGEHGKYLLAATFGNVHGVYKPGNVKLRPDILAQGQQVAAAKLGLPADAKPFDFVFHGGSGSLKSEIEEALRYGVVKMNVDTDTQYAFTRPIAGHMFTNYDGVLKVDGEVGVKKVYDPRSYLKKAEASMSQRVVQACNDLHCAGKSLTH
Mtb betalactam: beta-lactam sensitization of Mtb H37Rv; AID 434955; 330,000 tested, 0.27% active; inhibition, % at 25 µM; M. tuberculosis H37Rv growth with meropenem, percent inhibition; call rule not given here;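 further: growth measured after seven days incubation then overnight dye step; 0% = bacteria only wells and 100% = bacteria with antibiotic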
Mtb FBA confirm: confirmation of M. tuberculosis fructose-bisphosphate aldolase inhibitors; shares compounds with FBA Mtb inh; inhibition, % at 1 µM; purified M. tuberculosis FBA, fluorescence read-out; 5,600 tested, 78% active; AID 651616;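 further: 0% = vehicle wells and 100% = reference inhibitor wells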
GDH-TPI counter-2: counter-screen for M. tuberculosis FBA inhibitors: GDH-TPI coupled enzyme inhibition; shares compounds with FBA Mtb inh; inhibition, % at 1 µM; GDH-TPI coupled enzyme counterscreen, fluorescence; 5,600 tested, 81% active; in the data active means inhibition above about 10%
* = called active by the depositor. Unless noted, no stated cut-off is given here; in the data, active means inhibition above about 27%; inactive means the rest.

`C=CCc1c(OC)ccc2ccc(=O)oc12` gave UGM FP inh 0, GDH-TPI counter-1 6, Rv3671c inh 0, RecA intein inh -1, FBA Mtb inh 55*, Mtb betalactam -1, Mtb FBA confirm 124* and GDH-TPI counter-2 105*.
For O=C(COC(=O)c1cccs1)Nc1nnc(-c2ccccc2)o1 the results were UGM FP inh 3, GDH-TPI counter-1 3, Rv3671c inh 1, RecA intein inh 0, FBA Mtb inh 2 and Mtb betalactam 81.
For O=C(NCc1ccccn1)c1ccc(-c2ccccc2)cc1 the results were UGM FP inh -1, GDH-TPI counter-1 3, Rv3671c inh 4, RecA intein inh 3, FBA Mtb inh 5 and Mtb betalactam -1.
For Cc1ccc(NC(=O)c2sc3ncn(CC(=O)N4CCN(c5ccccn5)CC4)c(=O)c3c2C)cc1 the results were GDH-TPI counter-1 10 and FBA Mtb inh -3.
COc1ccc(C2SCC(=O)N2c2ccc(F)cc2)cc1 (configuration not stated) was read as UGM FP inh 1, GDH-TPI counter-1 5, Rv3671c inh 1, RecA intein inh -10, FBA Mtb inh 0 and Mtb betalactam 1.
`O=c1c(-c2ccccc2)c(O)cc(-c2ccncc2)n1-c1ccc(Cl)cc1` gave UGM FP inh -3, GDH-TPI counter-1 9, Rv3671c inh -20, RecA intein inh 4, FBA Mtb inh 1 and Mtb betalactam 6.
`COc1ccc(C(=O)OCc2nc(N)nc(Nc3ccccc3C)n2)cc1OC` gave UGM FP inh 2, GDH-TPI counter-1 9, Rv3671c inh 1, RecA intein inh 1, FBA Mtb inh 5 and Mtb betalactam 10.
Screening Cc1ccc(NC(=O)Nc2cccc(Cl)c2)c(C(=O)O)c1 returned UGM FP inh 1, GDH-TPI counter-1 -1, Rv3671c inh 2, RecA intein inh -2, FBA Mtb inh 94*, Mtb betalactam 3, Mtb FBA confirm 104* and GDH-TPI counter-2 78*.
Screening CCCN(CC(=O)Nc1cc(Cl)ccc1Cl)C(=O)/C=C/c1cc(OC)ccc1OC returned UGM FP inh 0, GDH-TPI counter-1 5, Rv3671c inh -26, FBA Mtb inh 39*, Mtb betalactam 12, Mtb FBA confirm active and GDH-TPI counter-2 active.
For Cc1ccc(C)c(NC(=S)N2CCN(CCO)CC2)c1 the results were UGM FP inh -3, GDH-TPI counter-1 0, Rv3671c inh -4, RecA intein inh 1, FBA Mtb inh 6 and Mtb betalactam -1.
For O=C(CCCCCN1C(=O)c2cccc3cccc(c23)C1=O)NCCCO the results were UGM FP inh 1, GDH-TPI counter-1 18, Rv3671c inh -1, RecA intein inh -3, FBA Mtb inh 33*, Mtb betalactam -1, Mtb FBA confirm 97* and GDH-TPI counter-2 73*.
COc1ccc(CCCNC(=O)C2CCC(=O)N(CC3CCCCC3)C2)cc1 (configuration not stated) was read as UGM FP inh 0, GDH-TPI counter-1 5, Rv3671c inh -8, RecA intein inh 1, FBA Mtb inh 1 and Mtb betalactam inconclusive.
O=c1c(-c2nnc(SCc3ccc(Cl)cc3Cl)o2)cccn1Cc1ccccc1 was read as UGM FP inh 0, GDH-TPI counter-1 20, Rv3671c inh -17, RecA intein inh 3, FBA Mtb inh 52*, Mtb betalactam 10, Mtb FBA confirm 43* and GDH-TPI counter-2 23*.
Screening COc1ccc(CNC(=O)C2Cc3c(-c4ccc5c(c4)OCO5)ccnc3O2)cc1OC (configuration not stated) returned GDH-TPI counter-1 8, FBA Mtb inh 31*, Mtb FBA confirm active and GDH-TPI counter-2 active.
`Oc1ccccc1-c1nc2c3ccccc3c3ccccc3c2[nH]1` gave UGM FP inh 2, GDH-TPI counter-1 12, Rv3671c inh -5, RecA intein inh 2, FBA Mtb inh 94*, Mtb betalactam 16, Mtb FBA confirm 99* and GDH-TPI counter-2 90*.
For COc1cc2c3nnc(-c4ccccc4)c-3cn(Cc3ccc(F)cc3)c2cc1OC the results were UGM FP inh 5, GDH-TPI counter-1 13, Rv3671c inh -4, RecA intein inh -124, FBA Mtb inh 32*, Mtb betalactam 62, Mtb FBA confirm 127* and GDH-TPI counter-2 94*.
CCOc1ccc(-c2cc(C(=O)NCCCn3ccnc3)c3ccccc3n2)cc1 was read as UGM FP inh 1, GDH-TPI counter-1 -1, Rv3671c inh -4, RecA intein inh 3, FBA Mtb inh 33*, Mtb betalactam 89, Mtb FBA confirm 43* and GDH-TPI counter-2 33*.
Screening COCC(=O)Nc1nc2n(n1)C(c1ccc(OC)cc1)CC(c1ccc(OC)cc1)N2 (configuration not stated) returned GDH-TPI counter-1 7, RecA intein inh -11 and FBA Mtb inh 0.
COc1ccc2oc(C(=O)OCC(=O)N3CCCC3=O)c(C)c2c1 was read as UGM FP inh 4, GDH-TPI counter-1 2, Rv3671c inh 1, RecA intein inh 2, FBA Mtb inh 45*, Mtb betalactam -18, Mtb FBA confirm 73* and GDH-TPI counter-2 36*.
For CCC1CCCN1Cn1cnc2c([nH]c3ccc(OC)cc32)c1=O (configuration not stated) the results were UGM FP inh 3, GDH-TPI counter-1 10, Rv3671c inh 0, RecA intein inh 1, FBA Mtb inh 54*, Mtb betalactam -10, Mtb FBA confirm 94* and GDH-TPI counter-2 74*.
Screening CC1CCC(NC(=O)CCCCn2c(=O)[nH]c3ccsc3c2=O)CC1 (configuration not stated) returned UGM FP inh 4, GDH-TPI counter-1 2, Rv3671c inh -4, RecA intein inh 1, FBA Mtb inh 6 and Mtb betalactam 4.
Screening CCCCS(=O)(=O)N1CCCC(C(=O)Oc2ccccc2OC)C1 (configuration not stated) returned UGM FP inh -1, GDH-TPI counter-1 4, Rv3671c inh -2, RecA intein inh 0, FBA Mtb inh 0 and Mtb betalactam 3.
`COc1ccc(/C=C/C(=O)Nc2ccc3c(c2)CCC3)cc1OC` gave UGM FP inh -2, GDH-TPI counter-1 28, Rv3671c inh -21, RecA intein inh 3, FBA Mtb inh -1 and Mtb betalactam -13.
Screening CCn1c(SCC(=O)Nc2ccc3c(c2)OCO3)nnc1-c1cnccn1 returned UGM FP inh -1, GDH-TPI counter-1 12, Rv3671c inh 3, RecA intein inh 2, FBA Mtb inh 0 and Mtb betalactam -1.
`CSc1nc(-c2ccccc2)c(C#N)c(=O)[nH]1` gave UGM FP inh 4, GDH-TPI counter-1 4, Rv3671c inh 0, RecA intein inh -3, FBA Mtb inh 1 and Mtb betalactam 2.
